Screens deposited in PubChem BioAssay by several laboratories.
Bim-Mcl-1 – human Bim-Mcl-1 interaction inhibition; Bead-based flow cytometry, Bim peptide-Mcl-1 binding; inhibition, % at 10 µM; 0.1% of 190,000 active; AID 1009; in the data active = inhibition above about 40%;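 note: 0% = no compound tracer wells and 100% = peptide blocker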
Target sequence (Q07820 whole entry, looked up): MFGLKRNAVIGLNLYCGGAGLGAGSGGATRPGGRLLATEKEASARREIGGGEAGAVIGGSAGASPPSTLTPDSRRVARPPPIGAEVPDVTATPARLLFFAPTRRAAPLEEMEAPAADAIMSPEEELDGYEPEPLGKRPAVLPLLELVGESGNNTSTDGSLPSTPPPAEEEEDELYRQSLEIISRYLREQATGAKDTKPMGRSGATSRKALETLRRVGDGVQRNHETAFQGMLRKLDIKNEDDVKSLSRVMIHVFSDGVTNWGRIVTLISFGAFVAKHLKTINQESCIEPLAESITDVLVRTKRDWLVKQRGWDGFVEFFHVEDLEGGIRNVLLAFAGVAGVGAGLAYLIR
MCL1-BIM inh – inhibitors of human MCL1 binding to BIM-BH3 peptide; Q07820; GST-MCL1 / FITC-Bim-BH3 fluorescence polarization; inhibition, % at 10.9 µM; 0.68% of 320,000 active; AID 2057;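 active = inhibition above the mean inhibition of all tested compounds plus 3 SD, set per campaign, cut at about 40% in these data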;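 note: 0% = DMSO wells and 100% = unlabeled Bim-BH3 peptide control; higher means more loss of mP so more displacement of Bim peptide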
14-3-3 Bad PPI – disrupts binding of bovine 14-3-3 zeta to phospho-Bad peptide; P63103; inhibition, % at 21.7 µM; 0.71% of 220,000 active; TR-FRET 14-3-3zeta/Dy647-pBad peptide displacement, 1 h;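 active = inhibition above about 70%, limit read from the data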;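 note: 0% = full 14-3-3 plus peptide FRET controls and 100% = background without 14-3-3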
Mcl1 Bid PPI – Mcl-1/Bid interaction inhibition. Q07820. TR-FRET Mcl-1/Bid-Dy647 peptide binding, 1536-well. inhibition, % at 21.7 µM. 0.97% of 220,000 active. AID 1021;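 active = compounds that cut the binding signal by more than half at the single screening dose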;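 note: His-tagged Mcl-1 with europium anti-His antibody binding Bid BH3 peptide; 0% = Mcl-1 plus peptide wells and 100% = peptide-only wells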
Mcl1-Noxa inh – Mcl-1/Noxa interaction inhibition; TR-FRET Mcl-1/Noxa peptide binding, 2 h; inhibition, % at 21.7 µM; 1.5% of 220,000 active; AID 1022;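 active = compounds that cut the protein-peptide binding signal by more than 50% relative to plate controls in a single-dose test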;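 note: His-tagged Mcl-1 with rhodamine Noxa BH3 peptide and terbium anti-His antibody; 0% = Mcl-1 plus Noxa peptide wells and 100% = peptide-only wells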
Bcl-xL conf – counter-screen for MCL1 inhibitors: confirmation of human Bcl-xL inhibitors | inhibition, % at 10.9 µM | 54% of 1,700 active | shares compounds with MCL1-BIM inh | AID 2166 | GST-Bcl-xL / FITC-Bim BH3 peptide FP binding;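 active = inhibition above a cutoff equal to the mean inhibition of all tested compounds plus 3 SD, cut at about 30% in these data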;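 note: 0% = DMSO wells and 100% = unlabeled Bim BH3 control peptide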
Target sequence (Q07817 whole entry, looked up): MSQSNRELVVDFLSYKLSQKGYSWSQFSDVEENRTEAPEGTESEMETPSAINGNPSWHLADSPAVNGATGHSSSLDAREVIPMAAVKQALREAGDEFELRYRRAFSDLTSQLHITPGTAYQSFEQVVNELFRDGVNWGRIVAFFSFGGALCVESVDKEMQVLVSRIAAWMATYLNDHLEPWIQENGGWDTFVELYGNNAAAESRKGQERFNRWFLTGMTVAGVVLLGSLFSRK
MCL1 BIM confirm – confirmation of human MCL1 and BIM-BH3 interaction inhibitors; shares compounds with MCL1-BIM inh; GST-MCL1 / FITC-Bim-BH3 fluorescence polarization; inhibition, % at 10.9 µM; 61% of 1,700 active; AID 2168;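 active = inhibition above the average of all tested compounds plus 3 SD, cut at about 40% in these data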;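 note: 0% = DMSO wells and 100% = unlabeled Bim-BH3 control peptide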
The depositor's hits bear a star; . = no result given; + = active, no number. This is a sample that favours compounds with a hit; in the whole collection about 2.5% have one here.

SMILES	Bim-Mcl-1	MCL1-BIM inh	14-3-3 Bad PPI	Mcl1 Bid PPI	Mcl1-Noxa inh	Bcl-xL conf	MCL1 BIM confirm
CCN1CCc2c(sc(NC(=O)Cc3ccccc3)c2C(N)=O)C1	.	7	.	.	.	.	.
CC(Oc1ccc(F)cc1)C(=O)Nc1cccc(-c2nn[nH]n2)c1 (configuration not stated)	.	41*	.	.	.	-4	-23
COCCN(C(=O)C1CCC1)c1nnc(-c2cccnc2)s1	0	2	0	-12	13	.	.
Fc1ccc(C2=CC(c3ccco3)n3ncnc3N2)cc1 (configuration not stated)	-4	181*	-2	-77	11	11	22
O=C(COC(=O)CCN1C(=O)c2cccc([N+](=O)[O-])c2C1=O)NCc1ccccc1	7	-6	-2	-6	11	.	.
CC(=O)c1cccc(NC(=O)COC(=O)c2cccc(N3C(=O)c4ccccc4C3=O)c2)c1	-3	-8	10	11	39	.	.
O=C1SC(SCc2ccccc2)=N/C1=C\c1ccco1	-1	43*	17	-24	23	8	16
O=C(N/N=C/c1ccc(-c2ccc(S(=O)(=O)Nc3ncccn3)cc2)o1)c1cc2ccccc2cc1O	4	64*	6	51*	106*	16	57*
Cc1ccccc1NC(=S)NC(C)CCc1ccccc1 (configuration not stated)	-6	10	1	-47	28	.	.
Cc1cc(/C=N/NC(N)=S)c(O)c(/C=N/NC(N)=S)c1	.	+	-4	-52	-21	189*	+
CC1CCCCN1C(=O)Cn1nnc(-c2cccnc2)n1 (configuration not stated)	-2	91*	-8	-10	16	73*	110*
CCn1c(SCC(=O)N2c3ccccc3Sc3ccccc32)nnc1-c1ccco1	0	9	-8	-36	-6	.	.
N#C/C(=C\c1ccc(-c2ccc(F)cc2)o1)C(=O)Nc1nc(-c2cccs2)cs1	1	41*	14	22	57*	45*	73*
O=C(NNC(=O)C1CC1)c1cc(Cl)nc2ccccc12	.	-4	.	.	.	.	.
O=C(NC(=S)N1CCN(c2c(Cl)cccc2[N+](=O)[O-])CC1)c1cccs1	-4	-1	4	-111	-49	.	.
COc1cccc(CN2CCc3[nH]c(=S)[nH]c(=O)c3C2)c1	.	15	.	.	.	.	.
NC(=O)Cn1c(=O)n(Cc2ccco2)c(=O)c2c3c(sc21)CCCCC3	-1	77*	-4	-18	64*	31*	77*
Cc1cc(/C=C(\C#N)c2nc3ccccc3[nH]2)c(C)n1C	-3	122*	-9	-80	37	127*	149*
CCOc1ccccc1NC(=O)c1ccc(S(=O)(=O)N2CCOCC2)cc1	0	-3	-9	-8	11	.	.
CN(Cc1nc(-c2ccccc2)no1)C(=O)c1ccco1	.	2	.	.	.	.	.
O=C(O)CSc1cc(NS(=O)(=O)c2ccc(Cl)cc2)c2ccccc2c1O	.	38	.	.	.	.	.
CC(=O)Nc1sc(N/N=C/c2ccccc2)nc1-c1ccc(C)cc1	.	1	-11	-52	7	.	.
COc1ccc(-n2nc(C(=O)NCC(=O)NC(C)C)c3ccccc3c2=O)cc1Cl	.	0	.	.	.	.	.
O=c1oc2c3c4c(cc2s1)CCCN4CCC3	3	165*	-11	-16	51*	99*	120*
O=S(=O)(c1cc(O)ccc1O)c1cccc2c(S(=O)(=O)c3cc(O)ccc3O)cccc12	.	46*	.	.	.	24	52*
SMILES	Bim-Mcl-1	MCL1-BIM inh	14-3-3 Bad PPI	Mcl1 Bid PPI	Mcl1-Noxa inh	Bcl-xL conf	MCL1 BIM confirm
O=C(Nc1ccc(O)c(-c2nc3ccccc3s2)c1)c1cccs1	0	1	-20	-56	-217	.	.
COc1cc(C(=O)Nc2ccc3c(c2)Cc2ccccc2-3)cc(OC)c1OC	15	-5	-2	0	-9	.	.
On1ccccc1=S	.	68*	.	.	.	2	2
CN1Cc2sc(N)c(C#N)c2CC1(C)C	1	59*	-7	-53	-2	22	13
COc1ncnc2c1NC1=C(S2)C(=NCCC(=O)O)CC(C)(C)C1	-3	162*	-8	9	25	171*	198*
COc1ccc(CCNc2nc3ccccc3n3nnnc23)cc1OC	3	55*	5	-3	20	29	30
N#CC1=C(N)SC(N)=C(C#N)C1c1ccoc1	-4	80*	2	-28	41	4	-4
O=C(Nc1cccc(F)c1)N1CC=C(c2ccc(Cl)cc2)CC1	0	21	-4	-7	-5	.	.
CC(C)N=c1cc2n(-c3ccc(Cl)cc3)c3ccccc3nc-2cc1Nc1ccc(Cl)cc1	.	118*	.	.	.	+	+
CCOc1ccccc1Oc1c(C)oc2c(CN3CCN(CCO)CC3)c(O)ccc2c1=O	5	6	.	.	.	.	.
N#C/C(=C\c1ccc(O)c(O)c1)C(=O)NCCc1ccccc1	.	42*	.	.	.	31*	45*
CN(C)C1(CN=Cc2cc(Cl)cc([N+](=O)[O-])c2O)CCCCC1	.	60*	.	.	.	-3	2
CCCCc1ccc(NC(=O)Nc2cc(C)nn2C)cc1	.	68*	.	.	.	-1	5
CCOC(=O)COn1c(=O)c(-c2ccc(OC)c(OC)c2)[n+]([O-])c2ccccc21	-8	72*	1	1	35	18	13
O=C(NCCC1CCCC1)c1cccs1	.	-1	.	.	.	.	.
Cc1cc(/C=C(/C#N)c2nc3ccccc3[nH]2)c(C)n1-c1cccc([N+](=O)[O-])c1	1	4	-11	-71	13	.	.
O=C(CN1C(=O)/C(=C/c2ccco2)SC1=S)NC1CCS(=O)(=O)C1 (configuration not stated)	.	64*	.	.	.	20	31
CC1CN(CCCCOc2ccc(Cl)c3ccccc23)CC(C)O1 (configuration not stated)	.	-2	.	.	.	.	.
NS(=O)(=O)c1ccc(NC(=S)NCCc2ccccc2)cc1	-8	0	0	-38	12	.	.
Cc1onc(-c2c(F)cccc2Cl)c1C(=O)N1CCN(c2ncccn2)CC1	0	-6	-7	1	7	.	.
COC(CNC(=O)c1ccc2c3c(onc13)-c1ccccc1C2=O)OC	.	+	7	-187	70*	+	+
Cc1nc2ccccn2c1C(=O)N/N=C/c1ccc([N+](=O)[O-])o1	-2	41*	8	-52	39	24	54*
